Results from the supplement of paper PMC3334620.
Over roughly 33,000 sequences, “E-score (-0.5 to 0.5)” has its median near -0.016; the highest 2% begin near 0.31. This is one part of a sample in which the highest values are shown more often than they occur.

biological target: Cst6 (UniProt P40535); assay: PBM E-score (8-mer binding enrichment) (E-score (-0.5 to 0.5)); higher = stronger / more preferred TF binding; settings: protein concentration: 200 nM; construct: GST-DNA-binding domain
Procedure: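 Universal 'all 10-mer' protein binding microarrays (Agilent AMADID 015681) probed with GST-tagged S. cerevisiae TFs (full-length or DBD) made by in vitro transcription/translation (PURExpress), about 100-200 nM. Bound TF was detected with fluorescent anti-GST. Each ungapped 8-mer (which stands for itself and its reverse complement) is scored by the PBM enrichment score (E-score), a modified Wilcoxon-Mann-Whitney statistic from -0.5 to +0.5, computed with the Universal PBM Analysis Suite. Scale: above 0.35 generally sequence-specific binding.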

Chain of UniProt P40535 (P40535 whole entry, the tested form may be a part): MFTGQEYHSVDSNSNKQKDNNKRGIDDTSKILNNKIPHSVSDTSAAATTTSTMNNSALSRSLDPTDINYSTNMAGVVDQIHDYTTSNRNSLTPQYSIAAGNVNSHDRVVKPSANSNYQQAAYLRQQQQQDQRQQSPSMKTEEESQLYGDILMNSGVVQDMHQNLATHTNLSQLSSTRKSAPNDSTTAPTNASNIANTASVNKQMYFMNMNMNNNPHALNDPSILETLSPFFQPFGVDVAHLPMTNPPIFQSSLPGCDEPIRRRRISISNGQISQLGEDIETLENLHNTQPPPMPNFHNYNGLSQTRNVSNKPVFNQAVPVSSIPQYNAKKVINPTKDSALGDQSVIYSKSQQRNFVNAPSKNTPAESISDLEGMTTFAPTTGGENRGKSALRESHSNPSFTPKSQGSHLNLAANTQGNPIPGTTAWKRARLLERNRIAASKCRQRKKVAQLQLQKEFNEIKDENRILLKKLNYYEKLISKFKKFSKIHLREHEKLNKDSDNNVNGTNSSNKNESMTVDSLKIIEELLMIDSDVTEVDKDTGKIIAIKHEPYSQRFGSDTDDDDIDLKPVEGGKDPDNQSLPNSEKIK

Sequence	PBM E-score
TCGCGCGA	0.169
GCATCATA	0.339
CTCAGGCC	-0.258
TATTAAAA	0.323
ACAGAGAT	0.178
GGCGTCAC	0.431
ACTATTAC	0.201
ACGACGAG	-0.211
AAGTCACC	0.188
TCGTCAGA	0.124
CACGCCGC	0.0528
ACTCCAGT	-0.162
CCTAACAG	0.00445
AGGGCGTG	-0.115
TCAAGCGA	-0.00748
CCATGACA	0.271
TCACGGCA	0.224
CGTCACGA	0.449
ATTCAGTA	0.164
ATTACGGA	0.154
GATCGTCA	0.294
TATGATCA	0.207

Sequence	PBM E-score
CTGACGGC	0.111
AGGGCTAG	-0.242
CAATGAAA	0.153
AATGTAAC	0.0559
CGCCTCAC	0.135
AAATTATG	0.164
ATCATCGA	0.183
ATCATTTG	0.165
ATGACGTG	0.491
ACGATTCT	0.039
AAATTATT	0.314
ATATTACC	0.248
CGTCATCA	0.487
CATGTCAC	0.36
CCTGATGC	0.0754
GGACGGCA	0.25
AGGCGAAT	0.0491
GCTATATA	0.167
GGACGTAC	-0.065
ATCATGAG	0.146
TATGTCAA	0.378
CACTGACA	0.08

Sequence	PBM E-score
GGGTCATA	-0.0664
TTAAAAAA	0.306
AGCACCTA	-0.227
AATGACCG	0.178
CGCGTCAC	0.418
CAACGTAA	0.329
CGTGAGAG	-0.269
ATCTTCTC	-0.0503
ACGCGATG	0.122
ACGGTCTG	-0.189
CAGCCCAG	-0.383
GCGGGGTA	-0.201
CCGATGTA	-0.0196
TAACTGTA	0.032
GCAGCCCC	-0.349
CACTTACC	0.0685
TATAAGAA	0.125
ACATATTG	0.137
ATCGTCGC	-0.0136
TCGCGTCA	0.369
ATGATGAA	0.367
ACAAGTTG	-0.0486

Sequence	PBM E-score
ACTCGTGC	-0.103
ATCCGCAA	-0.0389
ATGGATAC	-0.0649
AATATGAT	0.233
TGACGCCA	0.466
CTACGTGA	0.0384
CGGCATAA	0.135
GCAGCGCC	0.0306
AACCGTCA	0.174
GCCGGCAA	-0.108
ATGATGAC	0.378
AAGTTAAT	0.213
TACATTAA	0.19
TTATATAA	0.24
CAATTACC	0.138
CGTTAGAA	0.101
ACTCCTTC	-0.234
ATCAAATG	0.0892
CCCGTATA	-0.0644
CGTACGCC	0.111
AACGGTTG	0.0747
ACGCGTAA	0.129

Sequence	PBM E-score
CATCATCC	0.345
AGCGCGTA	0.177
ATATCATC	0.337
CGAAAGCA	-0.0132
AACGCCGT	0.373
AAGACGGA	0.00374
CCCGTCAA	-0.228
CCCCTACG	-0.298
GGGTCAGA	-0.219
ATAAGGGC	0.0296
ATGTCAGG	0.176
AACTGATT	0.0959
AAGTAATG	0.116
ATTCCCGG	0.041
GCGATGAC	0.413
CAACCTTA	0.0972
CACGTCTA	-0.0114
CCACCCGA	-0.0893
ATTATGGC	0.0901
AAACGTAA	0.365
ATACATAT	0.337
AATGACCT	0.25
